Measurements taken from PubChem BioAssay AID489025 (Southern Research Specialized Biocontainment Screening …, 2010).
Hit rate of the full screen: of about 2,300 compounds, about 790 (34%) were called active. No rule for the calls is given here. The list shows a part of the results. Entries with a potency or affinity are not part of this list.

Assay: THP-1 cell cytotoxicity, dose response, cytotoxicity control for non-replicating M. tuberculosis project (AID 489025)
Details: THP-1 cell viability; series mostly up to 40 µM

Row | SMILES | outcome
1 | O=C(CCN1CCC(c2ccccc2)C1)c1ccccc1 (stereo not given) | inactive
2 | O=C(CNC(=O)c1ccccc1F)OCc1csc(-c2ccccc2)n1 | inactive
3 | O=C(NCc1ccc2c(c1)OCO2)c1ccc(Cl)s1 | inactive
4 | C=CCc1ccc2oc(C(=O)OCC)cc(=O)c2c1O | inactive
5 | CCc1ccc(C(C)NC(=O)C2CCCO2)cc1 (stereo not given) | inactive
6 | CC1=CC(=O)NP(=O)(Oc2ccc3ccccc3c2)N1 (stereo not given) | inactive
7 | O=C(NNc1nc2ccccc2s1)c1ccc(F)cc1 | inactive
8 | Cc1nc2ccc(NC(=O)COc3cccc(F)c3)cc2s1 | inactive
9 | COc1cc(/C=C2/C(=O)NN(c3cccc(C)c3)C2=O)ccc1OC(=O)c1ccco1 | inactive
10 | COc1cc(NC(=O)C/C(C)=N/NC(=O)c2cccs2)c(OC)cc1Cl | inactive
11 | Cc1cccc2nc(CSc3nc4cc([N+](=O)[O-])ccc4s3)cn12 | inactive
12 | O=C(O)c1ccc(NCc2ccc(Br)cc2)cc1 | inactive
13 | O=C(CN1CCOCC1)N/N=C/c1ccc(-c2ccc(Br)cc2)o1 | inactive
14 | CCCOC(=O)c1cc(-c2ccc(C=O)o2)ccc1Cl | inactive
15 | COC(=O)c1cc(-c2ccc(OC)cc2)on1 | inactive
16 | CCOC(=O)c1c(-c2ccccc2)csc1NC(=O)CCN1CCOCC1 | inactive
17 | CCOC(=O)c1sc(NC(=O)CCN2CCOCC2)c(C(=O)OCC)c1C | inactive
18 | CCOC(=O)Nc1cccc(OCC(=O)Nc2ccc(OC)cc2OC)c1 | inactive
19 | CCOC(=O)CNC(=O)N1c2ccccc2Sc2ccccc21 | inactive
20 | COc1cc(/C=N/Nc2ccc(Cl)c(C(=O)O)c2)ccc1OC(=O)c1ccco1 | inactive
21 | CC(C)CSc1nnc2c3ccccc3n(C)c2n1 | inactive
22 | Cc1ccc(/C(O)=C/c2nc3ccccc3oc2=O)cc1 | inactive
23 | COc1ccc(C(=O)COC(=O)c2ccc(Cl)nc2)c(OC)c1 | inactive
24 | O=C1CC(N2CCN(c3ccc(F)cc3)CC2)C(=O)N1Cc1ccccc1 (stereo not given) | inactive

Row | SMILES | outcome
25 | O=C(NNc1c(F)c(F)cc(F)c1F)c1cc2ccccc2oc1=O | inactive
26 | Nc1ccc2cc(Br)ccc2c1 | inactive
27 | O=C(OCC(=O)N1CCCc2ccccc21)c1ccc(S(=O)(=O)C(F)F)cc1 | inactive
28 | O=C(C1CCN(C2CC(=O)N(Cc3ccccc3)C2=O)CC1)N1CCCCCC1 (stereo not given) | inactive
29 | Cc1cccc(OC(=O)c2ccc3nccnc3c2)c1 | inactive
30 | CCOC(=O)C1(CC2CCCCO2)CCN(Cc2nccn2-c2ccc(OC)cc2)CC1 (stereo not given) | inactive
31 | O=C(COc1ccc2ccccc2c1Br)N1CCCC1 | inactive
32 | C=CC(=O)Oc1ccc(N2Cc3ccccc3C2=O)cc1 | inactive
33 | CCOC(=O)Cn1nc(/C=C/c2ccccc2)ccc1=O | inactive
34 | O=C1NC(Cc2c[nH]c3ccccc23)C(=O)N1CCOc1ccccc1 (stereo not given) | inactive
35 | CC(C)c1nnc(NC(=O)c2sc3ccccc3c2Cl)s1 | inactive
36 | CC(C)c1nnc(NC(=O)c2cc3cc(Br)ccc3oc2=O)s1 | inactive
37 | O=C(N/N=C/C=C/c1ccccc1)c1cccs1 | inactive
38 | N/C(=N\OC(=O)c1cccs1)c1ccccc1 | inactive
39 | CCOC(=O)c1c(C)[nH]c(C)c1C(=O)COC(=O)c1ccc([N+](=O)[O-])s1 | inactive
40 | O=C(OCC(=O)c1c[nH]c2ccccc12)c1ccc([N+](=O)[O-])s1 | inactive
41 | CC1(C)CC(=O)C2=C(C1)OC(N)=C([N+](=O)[O-])C2c1ccc(C#N)s1 (stereo not given) | inactive
42 | COC(=O)C1=C(N)OC2=C(C(=O)CC(C)(C)C2)C1c1cccnc1 (stereo not given) | inactive
43 | COc1ccccc1NC(=O)CCN1CCN(c2ccc(Cl)cc2)CC1 | inactive
44 | O=[N+]([O-])c1ccc(CSc2nnc(-c3cccnc3)o2)cc1 | inactive
45 | CC1(c2nnc(-c3ccc(F)cc3)o2)CC(c2cccc(Cl)c2)=NO1 (stereo not given) | inactive
46 | COC(=O)CCn1c(C)cc(C(=O)COc2ccccc2C(N)=O)c1C | inactive
47 | CCOC(=O)C(C)Oc1ccc(OCc2ccccc2)cc1 (stereo not given) | inactive
48 | CCCNC(=O)c1ccc(COc2ccc(C)cc2)o1 | inactive

Row | SMILES | outcome
49 | Cc1ccc(/C=C2\SC(N3CCCC3)=NC2=O)cc1 | inactive
50 | CCNC(=O)NC(=O)C(C)OC(=O)CCCSc1nc2ccccc2s1 (stereo not given) | inactive
51 | O=[N+]([O-])c1ccc(Nc2ccccc2O)c2nonc12 | inactive
52 | O=[N+]([O-])c1ccc(Nc2ccccc2)c2nonc12 | inactive
53 | CC1(c2nnc(-c3ccccc3)o2)CC(c2ccc(Cl)cc2)=NO1 (stereo not given) | inactive
54 | Cn1cccc1/C=N/NC(=O)c1ccncc1 | inactive
55 | C/C(=N/NC(=O)c1ccncc1)C1=C(O)CC(C)(C)CC1=O | inactive
56 | O=[N+]([O-])c1cncc([N+](=O)[O-])c1Nc1ccccc1Cl | inactive
57 | Cc1cccc(NC(=O)c2ccc(OC3CSC3)cc2)c1 | inactive
58 | O=C(N/N=C/c1ccc(OC(=O)c2cccs2)cc1)c1ccccn1 | inactive
59 | COc1ccc(Cc2nnc(SCc3ccc([N+](=O)[O-])cc3)o2)cc1 | inactive
60 | CC(OC(=O)c1ccc([N+](=O)[O-])s1)C(=O)NC1CCCCC1C (stereo not given) | inactive
61 | O=C(Nc1ccc2c(c1)CCC2)c1ccc(Br)o1 | inactive
62 | O=C(OCC(=O)N1CCC(c2ccccc2)=N1)c1ccc([N+](=O)[O-])s1 | inactive
63 | COc1cccc(NC(=O)c2ccc(Cn3cc([N+](=O)[O-])cn3)o2)c1 | inactive
64 | CC(=O)c1ccc(NC(=O)CCc2ccc(C)o2)cc1 | inactive
65 | CC(C)(C)C(=O)/C=C/Nc1ccccc1O | inactive
66 | O=C(CC1CC2CCC1C2)NCc1cccs1 (stereo not given) | inactive
67 | O=C(OCC(=O)N1CCc2ccccc2C1)c1cccc([N+](=O)[O-])c1 | inactive
68 | O=C(CCS(=O)(=O)c1ccc(Cl)cc1)Oc1ccc2c(c1)OCO2 | inactive
69 | CCc1cc(C=NC2CCCCC2)c(O)s1 | inactive
70 | Cc1ccc(CSc2nnc(-c3cccnc3)o2)cc1 | inactive
71 | Cc1ccccc1C1=N/C(=C/c2cccnc2)C(=O)O1 | inactive
72 | CCCc1nnc(NC(=O)c2cc3ccccc3oc2=O)s1 | inactive

Row | SMILES | outcome
73 | COc1cc(OC)c2c(OC)cccc2n1 | inactive
74 | CC(NC(=O)c1cc2ccccc2oc1=O)c1ccccc1 (stereo not given) | inactive
75 | Cc1ccc(C(C)NC(=O)c2cc3ccccc3oc2=O)cc1C (stereo not given) | inactive
76 | CCCc1cc(C(=O)Nc2cccc(C(C)=O)c2)no1 | inactive
77 | Cc1cc(OCC(=O)Nc2ccncc2)ccc1Br | inactive
78 | CSC1=N/C(=C\c2ccc3c(c2)OCO3)C(=O)S1 | inactive
79 | COc1ccc2c(c1)sc(=N)n2C | inactive
80 | Cc1ccc(NC(=O)C2COc3ccccc3O2)nc1 (stereo not given) | inactive
81 | O=C(Nc1nnc(C2=COCCO2)o1)c1ccc(F)cc1 | inactive
82 | COc1ccc(C(=O)Nc2nnc(C3=COCCO3)o2)cc1 | inactive
83 | O=c1oc2ccccc2c(Nc2ccccc2O)c1[N+](=O)[O-] | inactive
84 | CCCn1c(CNc2ccccc2O)nc2ccccc21 | inactive
85 | Clc1ccc(OC2CCN(Cc3nc(CC4CC4)no3)CC2)cc1 | inactive
86 | CCCCOc1ccc(-c2nnn(C(C)C(=O)OCC)n2)cc1 (stereo not given) | inactive
87 | CCOC(=O)c1sc(NC(=O)CCN2CC(C)OC(C)C2)c(C(=O)OCC)c1C (stereo not given) | inactive
88 | CCc1nonc1NC(=O)COc1ccc(Cl)c(C)c1 | inactive
89 | Cc1cc(C)cc(OC(=O)CCN2C(=O)c3ccccc3C2=O)c1 | inactive
90 | O=C1c2ccccc2C(=O)N1CCOc1ccc(F)cc1 | inactive
91 | COc1cccc2cc(C(=O)c3ccc([N+](=O)[O-])cc3)oc12 | inactive
92 | O=C(c1ccc([N+](=O)[O-])o1)N1CCN(c2nc3ccc(F)cc3s2)CC1 | inactive
93 | C=CC[n+]1ccn(-c2nc3ccccc3nc2[N-]S(=O)(=O)c2cccs2)c1 | inactive
94 | CCCCCCNC(=O)c1ccc(Br)o1 | inactive
95 | CC(=O)CCC1CC(c2ccc(Cl)cc2)=NO1 (stereo not given) | inactive
96 | Cc1c(Cl)cccc1NC(=O)C(=O)NNC(=O)c1ccccc1F | inactive

Row | SMILES | outcome
97 | CCOC(=O)c1c(NC(=O)COC(=O)c2ccccn2)sc2c1CCC2 | inactive
98 | O=C(Nc1nnc(-c2cc(Cl)ccc2Cl)o1)C1=COCCO1 | inactive
99 | O=C(CCN1C(=O)S/C(=C\c2ccc(F)cc2)C1=O)Nc1ccc(C(=O)O)c(O)c1 | inactive
100 | O=C(NNC(=O)c1ncc(Cl)c(Cl)c1Cl)c1ccc(F)cc1 | inactive
101 | CC1CCN(CCOCCSc2ccc(Cl)cc2)CC1 | inactive
102 | COc1ccc2cc(C(=O)NCc3ccccc3)c(=O)oc2c1 | inactive
103 | O=C(CCC1CCCC1)NCc1ccccn1 | inactive
104 | COc1ccc(NC(=O)COc2ccc3c(c2)CCC3)cc1 | inactive
105 | O=C1OC(/C=C/c2ccccc2)=NC/1=C\c1cccnc1 | inactive
106 | Cc1ccc(C2=N/C(=C\c3cccnc3)C(=O)O2)cc1 | inactive
107 | Cn1c(=O)c(Oc2ccc(Cl)cc2)c(O)c2ccccc21 | inactive
108 | Cc1cccnc1NC(=O)c1c(O)c2ccccc2n(C)c1=O | inactive
109 | CCn1c(=O)c(C(=O)Nc2ncccc2C)c(O)c2ccccc21 | inactive
110 | C=CCn1c(=O)c(C(=O)Nc2cccnc2)c(O)c2ccccc21 | inactive
111 | COc1cc(C2C3=C(CC(C)(C)CC3=O)OC(N)=C2[N+](=O)[O-])ccc1O (stereo not given) | inactive
112 | CCCCOc1ccc(CSCCN)cc1Cl | inactive
113 | O=C1N(c2ccc3c(c2)OCCO3)C(c2ccccc2)C1(F)F (stereo not given) | inactive
114 | NC(=O)COc1ccc2cc(-c3ccc(F)cc3)c(=O)oc2c1 | inactive
115 | Cc1n[nH]c(=S)n1/N=C/c1ccc(OCc2ccc(Cl)cc2Cl)cc1 | inactive
116 | CN1CCC(O)(c2cccs2)C(C(=O)c2cccs2)C1 (stereo not given) | inactive
117 | CC1CCN(C(=O)C2COc3ccccc3O2)CC1 (stereo not given) | inactive
118 | CCCn1c(=O)c(C(=O)N/N=C/c2ccccc2F)c(O)c2ccccc21 | inactive
119 | C/C(=N\Nc1nc2ccccc2[nH]1)c1ccc(N2CCOCC2)cc1 | inactive
120 | CCCCN(C/C=C/c1ccccc1OC)Cc1ccccc1 | inactive
